Data: PubChem BioAssay (Tox21)
Inconclusive results are not listed. Activity calls are given as the source filed them. Unless noted, calls follow the shape of the dose curve; as a rule, active = well fitted curve in the direction sought with a large enough effect in the repeat runs; inconclusive = weak or mixed curves; inactive = no such curve, though single readings can be large; an effect the other way counts as inactive or inconclusive.

What was measured:
[1] = qHTS assay for small molecules that induce genotoxicity in human embryonic kidney cells expressing luciferase-tagged ATAD5 (AID 651632); also: nearly all actives have a fitted effect of over 15% in size
Method in brief: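 Luminescence read-out: after 16 hr compound exposure at 37C, ATAD5-luciferase HEK293T cells received Amplite, 30 min RT, then CCD imaging. A rise in signal marks genotoxic stress.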

[2] = qHTS assay for small molecules that induce genotoxicity in human embryonic kidney cells expressing luciferase-tagged ATAD5 - cell viability (AID 651634; calls by dose curve; also: nearly all actives have a fitted effect of over 25% in size)
Method in brief: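 HEK293T ATAD5-luc cells, 2,000/well; compound 15.5 hr, 37C/5% CO2; CellTiter-Fluor 30 min, 37C; fluorescence read.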

[3] = qHTS assay for small molecule disruptors of the mitochondrial membrane potential - cell viability (AID 720634; calls by dose curve;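 also: human HepG2 liver cancer cells; series mostly up to about 83 µM; nearly all actives have a fitted effect of over 20% in size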)
Method in brief: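 Luminescence from CellTiter-Glo (ATP content) gave viability in HepG2 cells, read in the same wells as the MMP dye assay after 1 hr compound exposure at 37 C.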

[4] = qHTS assay to test for compound auto fluorescence at 535 nm (green) in HepG2 cells (AID 720675)
[5] = qHTS assay to test for compound auto fluorescence at 460 nm (blue) in HEK293 cells (AID 720678)
Method in brief: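 Intrinsic compound fluorescence is recorded in live HEK293 cultures after overnight incubation at 37C, 5% CO2, using excitation 405 nm and emission 460 nm. Values are referenced to triamterene.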

[6] = qHTS assay to test for compound auto fluorescence at 590 nm (red) in HEK293 cells (AID 720679)
Method in brief: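 Red autofluorescence, HEK293 cells: 2,000 cells/well; attach 4-5 hr 37C; add 23 nL cpd or DMSO; incubate o/n 37C 5% CO2; read Ex540/Em590; Rose Bengal sodium reference.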

[7] = qHTS assay to test for compound auto fluorescence at 535 nm (green) in HEK293 cells (AID 720680)
[8] = qHTS assay to test for compound auto fluorescence at 460 nm (blue) in HEK293 cell free culture (AID 720681)
Method in brief: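 Compounds were added to cell-free DMEM with 10% FBS and fluorescence read directly. The blue channel used 405 nm excitation and 460 nm emission, with triamterene as the reference fluorophore.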

[9] = qHTS assay to test for compound auto fluorescence at 535 nm (green) in HEK293 cell free culture (AID 720682)
Method in brief: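 Steps: dispense DMEM/10% FBS into empty wells; pin in compound or DMSO; measure fluorescence at 485/535 nm. Values are fluorescein equivalents.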

[10] = qHTS assay to test for compound auto fluorescence at 590 nm (red) in HEK293 cell free culture (AID 720683)
Method in brief: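 Cell-free wells of DMEM with 10% FBS received compound, and intrinsic fluorescence was read at excitation/emission 540/590 nm. Values expressed as equivalence to Rose Bengal sodium.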

[11] = qHTS assay to test for compound auto fluorescence at 590 nm (red) in HepG2 cell free culture (AID 720684)
Method in brief: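 Auto fluorescence equivalency versus Rose Bengal sodium, red channel Ex/Em 540/590 nm; compounds in cell-free MEM/10% FBS; DMSO vehicle control.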

[12] = qHTS assay to test for compound auto fluorescence at 460 nm (blue) in HepG2 cell free culture (AID 720685)
Method in brief: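 Cell-free plates of MEM plus 10% FBS received 23 nL compound or DMSO vehicle; blue-channel (405/460 nm) intensity scored against triamterene as reference fluorophore.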

[13] = qHTS assay to test for compound auto fluorescence at 535 nm (green) in HepG2 cell free culture (AID 720686)
[14] = qHTS assay to test for compound auto fluorescence at 460 nm (blue) in HepG2 cells (AID 720687)
Method in brief: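 HepG2 cells in MEM with 10% FBS, attached overnight at 37 C, were exposed to compound or DMSO for 1 hr at 37 C, 5% CO2. Blue fluorescence was read at 405/460 nm, with triamterene as reference fluorophore.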

[15] = target: Glucocorticoid receptor (Homo sapiens) (UniProt P04150); assay: qHTS assay to identify small molecule agonists of the glucocorticoid receptor (GR) signaling pathway (AID 720691; active = well fitted activation curve with a large enough effect in the signal ratio in the repeat runs, not every such curve was filed as active; the % refers to the signal ratio)
Chain of Glucocorticoid receptor (Homo sapiens) (P04150 whole entry, looked up): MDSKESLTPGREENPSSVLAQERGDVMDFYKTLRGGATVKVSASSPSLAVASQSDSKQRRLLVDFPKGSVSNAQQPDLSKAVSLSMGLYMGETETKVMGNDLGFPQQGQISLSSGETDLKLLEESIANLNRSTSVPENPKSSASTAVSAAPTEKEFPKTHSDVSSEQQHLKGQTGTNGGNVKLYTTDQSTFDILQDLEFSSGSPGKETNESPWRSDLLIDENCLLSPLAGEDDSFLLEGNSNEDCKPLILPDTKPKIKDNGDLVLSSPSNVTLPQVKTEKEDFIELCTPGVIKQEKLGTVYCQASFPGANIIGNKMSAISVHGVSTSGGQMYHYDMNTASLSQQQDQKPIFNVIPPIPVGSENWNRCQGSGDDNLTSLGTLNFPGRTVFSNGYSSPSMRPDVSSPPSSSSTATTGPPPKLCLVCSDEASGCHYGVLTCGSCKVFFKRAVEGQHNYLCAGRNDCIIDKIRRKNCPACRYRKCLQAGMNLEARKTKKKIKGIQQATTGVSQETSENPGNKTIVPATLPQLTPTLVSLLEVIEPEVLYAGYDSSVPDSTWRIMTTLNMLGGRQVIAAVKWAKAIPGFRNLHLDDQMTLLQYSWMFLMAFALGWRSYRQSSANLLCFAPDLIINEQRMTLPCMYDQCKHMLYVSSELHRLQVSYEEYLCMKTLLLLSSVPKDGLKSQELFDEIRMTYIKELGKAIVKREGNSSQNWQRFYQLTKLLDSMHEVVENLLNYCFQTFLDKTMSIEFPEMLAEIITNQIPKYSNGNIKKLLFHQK
Method in brief: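 HeLa GR-bla reporter line; cells pre-incubated 4 h, compound in DMSO 18 h at 37 C; LiveBLAzer B/G FRET substrate 2 h RT; fluorescence intensity read-out.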

[16] = qHTS assay for small molecule agonists of the p53 signaling pathway - cell viability (AID 651633; calls by dose curve;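 also: p53RE-bla HCT reporter cells with a stable beta-lactamase p53 reporter; series mostly up to about 83 µM; nearly all actives have a fitted effect of over 30% in size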)
Method in brief: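 p53RE-bla cells were treated with compound for 16 hours at 37 C. Cytotoxicity was then measured as CellTiter-Glo luminescence after 30 min at room temperature.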

[17] = qHTS assay to test for compound auto fluorescence at 590 nm (red) in HepG2 cells (AID 720674)
Method in brief: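 Fluorescence at 590 nm emission following 540 nm excitation was recorded from HepG2 wells one hour after compound transfer, with DMSO-only wells as vehicle and Rose Bengal sodium equivalency as the scale.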

[18] = target: Glucocorticoid receptor (Homo sapiens) (UniProt P04150); assay: qHTS assay to identify small molecule antagonists of the glucocorticoid receptor (GR) signaling pathway (AID 720692; active = well fitted inhibition curve with a large enough effect in the signal ratio in the repeat runs, not every such curve was filed as active; the % refers to the signal ratio)
Method in brief: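 Read-out: beta-lactamase FRET substrate fluorescence, 2 h at room temperature, in HeLa cells stably carrying a GRE-driven bla reporter. Compounds were co-incubated with 5 nM dexamethasone agonist (final) for 18 h at 37 C.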

[19] = qHTS assay for small molecule disruptors of the mitochondrial membrane potential (AID 720635); also: potency is read from the fitted curve at half-maximal effect
Method in brief: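 HepG2 cells exposed to compound 1 hr at 37C, then Mito-MPS dye 30 min. Ratio read of aggregate (540/590 nm) versus monomer (490/535 nm) fluorescence.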
% is scaled to controls: 0 for no effect and ±100 for the full control effect.

CC(C)(C)C1CCCCC1=O (configuration not stated)
inactive: Potency [1] | Potency [2] | Potency [3] | outcome [4] | outcome [5] | outcome [6] | outcome [7] | outcome [8] | outcome [9] | outcome [10] | outcome [11] | outcome [12] | outcome [13] | outcome [14] | Potency [15]

CC1(O)CSC(C)(O)CS1 (configuration not stated)
inactive: Potency [16] | Potency [3] | outcome [17] | outcome [5] | outcome [6] | outcome [7] | outcome [8] | outcome [9] | outcome [10] | outcome [11] | outcome [12] | outcome [13] | outcome [14] | Potency [15] | Potency [18]

CCN(CC)CCOc1ccc(Cc2ccccc2)cc1
inactive: Potency [1] | Potency [2] | Potency [3] | outcome [17] | outcome [4] | outcome [5] | outcome [6] | outcome [7] | outcome [8] | outcome [9] | outcome [11] | outcome [12] | outcome [13] | outcome [14]

Cc1nnc(SCC2=C(C(=O)O)N3C(=O)[C@@H](NC(=O)Cn4cnnn4)[C@H]3SC2)s1
inactive: Potency [16] | Potency [2] | Potency [3] | Potency [19] | outcome [17] | outcome [4] | outcome [5] | outcome [6] | outcome [7] | outcome [8] | outcome [9] | outcome [10] | outcome [11] | outcome [12] | outcome [13] | outcome [14]

CCN(CC)CC1CCCCN1CC(=O)N1c2ccccc2C(=O)Nc2cccnc21 (configuration not stated)
inactive: Potency [2] | Potency [3] | Potency [19] | outcome [17] | outcome [5] | outcome [6] | outcome [7] | outcome [8] | outcome [9] | outcome [10] | outcome [11] | outcome [12] | outcome [13] | outcome [14]

C=O
inactive: Potency [16] | Potency [2] | Potency [3] | outcome [17] | outcome [4] | outcome [5] | outcome [6] | outcome [7] | outcome [8] | outcome [9] | outcome [10] | outcome [11] | outcome [12] | outcome [13] | outcome [14]

CC(=O)N(CC(O)CN(C(C)=O)c1c(I)c(C(=O)NCC(O)CO)c(I)c(C(=O)NCC(O)CO)c1I)c1c(I)c(C(=O)NCC(O)CO)c(I)c(C(=O)NCC(O)CO)c1I (configuration not stated)
inactive: Potency [16] | Potency [2] | Potency [3] | Potency [19] | fluorescence, relative to Rose Bengal [17] 0.142% [at 18.6 µM] | fluorescence, % of fluorescein control [4] 0.0792% [at 18.6 µM] | fluorescence, % of triamterene [5] 0.0832% [at 18.6 µM] | fluorescence, % of fluorescent control [6] -0.003% [at 18.6 µM] | fluorescence, % of fluorescein [7] -0.0222% [at 18.6 µM] | fluorescence, % of fluorescent control [8] 0.0333% [at 18.6 µM] | activity change [9] -0.0739% [at 18.6 µM] | fluorescence, % of Rose Bengal [11] 0.365% [at 18.6 µM] | fluorescence, % of fluorescent control [12] -0.0088% [at 18.6 µM] | fluorescence, % of fluorescein control [13] 0.0651% [at 18.6 µM] | fluorescence, % of fluorescent control [14] -0.0121% [at 18.6 µM] | Potency [15] | Potency [18]

N#Cc1ccc(C(c2ccc(C#N)cc2)n2cncn2)cc1
inactive: Potency [16] | Potency [2] | Potency [3] | Potency [19] | outcome [17] | outcome [4] | outcome [5] | outcome [7] | outcome [8] | outcome [9] | outcome [11] | outcome [12] | outcome [13] | Potency [15] | Potency [18]

Cc1c(N)cccc1N
inactive: Potency [16] | Potency [2] | Potency [3] | outcome [17] | outcome [4] | outcome [5] | outcome [7] | outcome [8] | outcome [9] | outcome [11] | outcome [12] | Potency [15] | Potency [18]
active: Potency [19] 17.6 µM

NC1=NCC2c3ccccc3Cc3ccccc3N12 (configuration not stated)
inactive: Potency [16] | Potency [2] | Potency [3] | Potency [19] | outcome [17] | outcome [4] | outcome [5] | outcome [6] | outcome [7] | outcome [8] | outcome [9] | outcome [11] | outcome [12] | outcome [14] | Potency [15] | Potency [18]

CC1(C)C(=O)N(Cl)C(=O)N1Br
inactive: Potency [1] | Potency [2] | Potency [3] | outcome [17] | outcome [4] | outcome [5] | outcome [7] | outcome [8] | outcome [9] | outcome [10] | outcome [11] | outcome [13] | outcome [14] | Potency [15] | Potency [18]

O=c1[nH]c(=O)n([C@H]2C[C@H](O)[C@@H](CO)O2)cc1C(F)(F)F
inactive: Potency [1] | Potency [2] | Potency [3] | outcome [4] | outcome [5] | outcome [7] | outcome [8] | outcome [9] | outcome [10] | outcome [11] | outcome [12] | outcome [13] | Potency [15]

O=C1Nc2ccc([N+](=O)[O-])cc2C1=O
inactive: Potency [1] | outcome [17] | outcome [4] | outcome [5] | outcome [6] | outcome [7] | outcome [8] | outcome [9] | outcome [10] | outcome [11] | outcome [12] | outcome [13] | Potency [15] | Potency [18]
active: Potency [19] 68.5 µM

c1ccc(CN(CC2=NCCN2)c2ccccc2)cc1
inactive: Potency [16] | Potency [2] | Potency [3] | Potency [19] | outcome [4] | outcome [5] | outcome [6] | outcome [7] | outcome [8] | outcome [9] | outcome [10] | outcome [11] | outcome [12] | outcome [14]

CC(C)C[C@H](NC(=O)OCC1c2ccccc2-c2ccccc21)C(=O)O
inactive: Potency [2] | Potency [3] | outcome [17] | outcome [4] | outcome [5] | outcome [7] | outcome [8] | outcome [9] | outcome [10] | outcome [11] | outcome [12] | outcome [13] | outcome [14] | Potency [18]
